# Test results reported in PubChem BioAssay AID364 (The Scripps Research Institute Molecular Screening Center, 2006).
# About 50 (2%) of roughly 3,300 compounds were called active. The list is a sample of the results. Entries with a potency or affinity are not part of this list. A number with no mark means an inactive call.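 How the source made its calls: active means concentration giving half-maximal inhibition at or below 20 micromolar; inactive means half-maximal concentration above 20 micromolar, or not dose tested.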
# Assay: cytotoxicity toward Jurkat T cells, primary screen, cell-based, Jurkat E6.1, NIH starter set (AID 364);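 further: 100% = cells treated with 4 µM doxorubicin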
# Details: Jurkat E6.1 viability, ATP luminescence, 48 h; at 4 µM; active compounds read high
row,Structure (SMILES),inhibition
1,COc1ccccc1NC(=O)Nc1nnc(C(C)C)s1,9.4%
2,c1ccc(-c2nnc3n2N=C(c2ccc4c(c2)OCO4)CS3)nc1,-6.9%
3,COc1ccc(OC)c(C2=Nn3c(nnc3C3CCCCC3)SC2)c1,5.2%
4,CC(=O)[C@H]1[C@@H]2C(=O)N(c3cccc(Cl)c3)C(=O)[C@@H]2[C@H]2c3ccccc3C=CN21,-1.9%
5,CCOC(=O)CNS(=O)(=O)c1cc(-c2nn(C)c(=O)c3ccccc23)ccc1C,1.1%
6,C=C(C)CC1N(c2cccc(OC)c2)C(=O)[C@@H]2C(C(=O)O)[C@H]3C=C[C@@]12O3 (some centres not stated),5.9%
7,CCCCOc1ccc(C(=O)Nc2ccc(N3CCN(C(C)=O)CC3)cc2)cc1,6.7%
8,N#CC1=C(N)NC(SCc2ccc(Cl)cc2)=C(C#N)C12CCCCC2,7.9%
9,COc1ccc(C(=O)CSC2=C(C#N)C3(CCCCC3)C(C#N)=C(N)N2)cc1,4.2%
10,Cc1csc(SCCn2c(Br)nc3c2c(=O)[nH]c(=O)n3C)n1,-4.7%
11,N#CC1=C(N)C(C#N)(C#N)[C@H](c2ccncc2)[C@H]2CN(C(=O)OCc3ccccc3)CC=C12,2.4%
12,O=C(CSc1nnc(-c2ccco2)c(-c2ccco2)n1)Nc1ccccc1,0.1%
13,COCCOC(=O)c1c(C)nc(SCC(=O)Nc2ccc(C)cc2)c(C#N)c1-c1ccco1,13.5%
14,C=CCN(C)CCCNC(=O)/C=N/O,2.4%
15,CN(CCOC(=O)c1ccc2c(c1)OCCO2)Cc1ccccc1,-9.3%
16,O=C(CC(c1ccco1)S(=O)(=O)c1ccccc1)c1ccc(F)cc1 (configuration not stated),-1%
17,c1cncc(-c2nnc3sc(-c4ccco4)nn23)c1,7.6%
18,COc1cc(-c2nn3c(-c4cccnc4)nnc3s2)cc(OC)c1OC,3.2%
19,Cc1c(NS(=O)(=O)c2cccc3nsnc23)c(=O)n(-c2ccccc2)n1C,-5.3%
20,CCN(CC)CCN1C(=O)C(O)=C(C(C)=O)C1c1ccc(OC)c(OC)c1 (configuration not stated),-15.9%
21,Cn1c(=O)cc(NCc2ccccc2)[nH]c1=O,-8.6%
22,Cc1ccc2cc(CNC(C)(C)C)c(=O)[nH]c2c1,7.6%
23,CCc1c(C)c(C#N)c2nc3ccccc3n2c1-n1nc(C)cc1C,-5.3%
24,COCc1cc(C)nc(SCC(=O)Nc2ccc(C)c(C)c2)c1C#N,-5.4%

row,Structure (SMILES),inhibition
1,CCc1nc2c(sc3nc(N4CCOCC4)c4c(c32)CC(C)(C)OC4)c(=O)o1,-2%
2,CN(C)CCCN1C(=O)C(=O)/C(=C(/O)c2ccccc2)C1c1ccccn1 (configuration not stated),8.4%
3,Cc1cccc(-c2nnc3n2N=C(c2ccccc2)CS3)c1,13.9%
4,COc1ccc(C2=Nn3c(nnc3-c3cccnc3)SC2)cc1OC,-8.2%
5,CCOc1ccc(C2=Nn3c(nnc3-c3ccccn3)SC2)cc1,2.6%
6,CCOc1ccc(C2=Nn3c(nnc3-c3cccnc3)SC2)cc1,2.1%
7,CCOc1ccc(-c2nnc3sc(-c4ccccc4OC)nn23)cc1,1.2%
8,COc1ccc(OC)c(C2=Nn3c(nnc3-c3ccco3)SC2)c1,-10.8%
9,COc1ccc(C2=Nn3c(nnc3-c3ccccn3)SC2)cc1OC,2.3%
10,c1ccc(C2=Nn3c(nnc3-c3ccccn3)SC2)cc1,-9.2%
11,CC1(C)CC(=O)C2=C(C1)N(CC1CCCO1)C(=O)C2(O)C(F)(F)F (configuration not stated),7.7%
12,COc1ccc(-c2nc3n(n2)C(=O)CC(c2ccco2)S3)cc1 (configuration not stated),-1.6%
13,Cc1cc(NCC2CCCO2)n2c(nc3ccccc32)c1C#N (configuration not stated),15.2%
14,CCOC(=O)NC(Nc1sc2c(c1C(N)=O)CCCC2)(C(=O)OCC)C(F)(F)F (configuration not stated),2.5%
15,CC(C)c1cc(NCCN2CCOCC2)n2c(nc3ccccc32)c1C#N,14.6%
16,O=P(Cc1nnco1)(c1ccccc1)c1ccccc1,1%
17,CC(=O)Oc1ccccc1C1OCCN1C(C)=O (configuration not stated),-17.2%
18,Cc1ccc2nc(C(F)(F)F)c(C#N)c(N)c2c1,11.8%
19,C/C(NC(=O)c1ccccc1F)=C1\C(=O)C[C@@H]2[C@H]1C2(C)C,-12.7%
20,Cc1ccc(S(=O)(=O)NC(=O)NCc2ccc3c(c2)OCO3)cc1,7.5%
21,CCN=C1SC(C(=O)Nc2ccc(Cl)c(Cl)c2)CC(=O)N1CC (configuration not stated),-3.4%
22,O=C(OCCN1CCOCC1)c1ccc(OCCN2CCOCC2)cc1,-3.3%
23,Cn1c(/C(C#N)=C/Nc2ccccn2)nc2ccccc21,-8.5%
